Common to all, as to test: NCI-60 one-dose screen, 48 h (100 = growth as untreated, 0 = no growth, -100 = all killed)
Common to all, as to settings: 10 µM

Experiment [1] deals with NCI-H23 lung.
The test system of experiment [2] is NCI-H226 lung.
In experiment [3] the test system is NCI-H322M lung.
Experiment [4] has as its system HOP-62 NSCLC.
The subject of experiment [5] is NCI-H460 lung.
Experiment [6] relates to NCI-H522 lung.
For experiment [7], the system named is A549/ATCC NSCLC.
The subject of experiment [8] is 786-0 renal.
Experiment [9] concerns COLO 205 colon.

The panel holds about 83,000 compounds, 20% with a hit somewhere; the sample as a whole holds those more often.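 Compound tested at a single concentration for 48 hours in 96-well plates; a percent growth value below 10 was scored as active.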 Values without a mark were called inactive. The source made the active and inactive calls.

`CNS(=O)(=O)c1ccc(Cl)c(Cl)c1`: the growth is 110% in experiment [1]; 86.4% in experiment [2]; 103% in [3]; 82.3% in [4]; 109% in experiment [5]; 97.8% in [6]. The growth in [7] was 104%; in [8] it was 85.9%; in experiment [9] it was 114%.
For `O=C(O)c1cccc([N+](=O)[O-])c1O`, the growth in experiment [1] was 98.9%; in [2] it was 104%; in [3], 97.3%; in [4], 96%; in [5], 104%; in [6] it was 101%. Moreover, the values for the growth in experiment [7], in experiment [8] and in experiment [9] were 111%, 102% and 105%, respectively.
Turning to `Oc1ccc(N=Nc2ccc(Br)cc2)c(O)c1`, the growth was 19.6% in experiment [1]; 83.6% in experiment [2]; 67% in experiment [3]; 27.5% in [4]; 8.13% (active) in [5]; -32.1% (active) in [6]. Besides, the growth in experiment [7] is 12.5%; in experiment [8], 15.6%; in experiment [9], 129%.
In the case of `c1c(-c2cc(C3CC3)[nH]n2)n[nH]c1C1CC1`, the growth in [1] is 94.3%; in experiment [2], 95.2%; in experiment [3], 94.8%; in [4], 98.6%; in experiment [5], 83.4%; in [6] it was 79%. Further, the growth in experiment [7] was 88.8%; in [8], 94.3%; in [9] it was 102%.
For the compound `Cc1ccc(Cl)cc1N1C(=O)CC(Sc2ccccc2N)C1=O` (configuration not stated), the growth in experiment [1] is 101%; in [2], 103%; in experiment [3] it was 127%; in experiment [4], 94.2%; in [5], 111%; in experiment [6], 97%. The growth is 88.6% in [7], 106% in experiment [8] and 110% in experiment [9].
Regarding `COc1ccc(Oc2c(I)cc(CC(NC(C)=O)C(=O)O)cc2I)cc1` (configuration not stated), the growth is 61.9% in [1]; 73% in experiment [2]; 102% in experiment [3]; 80.9% in experiment [4]; 104% in experiment [5]; 103% in experiment [6]. For the same compound, the growth in experiment [7] was 87.3%; in experiment [8] it was 71.7%; in experiment [9], 108%.
With `N#CCCN(CCCN1CCOCC1)CN1C(=O)c2ccccc2C1=O`, the growth in [1] is 102%; in experiment [2], 97.9%; in experiment [3], 90.8%; in experiment [4], 105%; in [5], 111%; in experiment [6], 92%. In addition, the growth was 105% in [7], 111% in experiment [8] and 109% in [9].
Consider `O=c1cc(-c2ccccc2)[nH]c(=S)[nH]1`, for which the growth in [1] is 101%; in [2], 103%; in [3], 97.6%; in experiment [4], 108%; in experiment [5], 108%; in [6] it was 89.3%. The values for the growth in experiment [7], in experiment [8] and in experiment [9] were 104%, 97.5% and 119%, respectively.
Regarding `CC(=O)Nc1ccc(NC(C)=O)c2c1C(=O)c1ccccc1C2=O`, the growth was 89.5% in experiment [1]; 81.7% in experiment [2]; 89.1% in [3]; 81.9% in experiment [4]; 102% in [5]; 89.3% in experiment [6]. Further, the values for the growth in [7], in experiment [8] and in [9] were 96.2%, 91% and 87.6%, respectively.
On to `c1csc(-c2cc(-c3cc(-c4cccs4)[nH]n3)n[nH]2)c1`, for which the growth was 91% in [1]; 79.1% in [2]; 94.4% in experiment [3]; 88.3% in [4]; 107% in experiment [5]; 88.9% in experiment [6]. Also, the growth in experiment [7] is 107%; in [8] it was 98.9%; in [9], 114%.
As to `CCCCNC(=O)C(=O)NCCCC`, the growth in experiment [1] is 105%; in experiment [2] it was 106%; in experiment [3] it was 104%; in experiment [4], 108%; in [5] it was 115%; in experiment [6], 112%. Moreover, the growth in experiment [7] is 111%; in experiment [8] it was 101%; in [9], 117%.
For `COc1cc2cc(c1Cl)N(C)C(=O)C[C@H](OC(=O)[C@H](C)N(C)C(C)=O)[C@]1(C)O[C@H]1[C@H](C)[C@@H]1C[C@@](O)(NC(=O)O1)[C@H](OC)C=C/C=C(\C)C2`, the growth was 31.1% in experiment [1]; 3.37% (active) in experiment [2]; 31.5% in [3]; 14% in [4]; 2.87% (active) in [5]; -60.8% (active) in experiment [6]. In addition, the growth in experiment [7] was 38.3%; in [8], 10.6%; in [9], -51.3% (active).
With `C#CC(C)(O)c1ccc(Cl)cc1` (configuration not stated), the growth in experiment [1] was 92.4%; in [2], 78.2%; in experiment [3] it was 99.9%; in experiment [4], 84.6%; in experiment [5], 104%; in experiment [6] it was 91.4%. Also, the results for the growth in experiment [7], in experiment [8] and in [9] were 99.2%, 95.5% and 103%, respectively.
For the compound `Cc1cc(O)ccc1O`, the growth in [1] was 104%; in experiment [2], 96.1%; in experiment [3], 98.5%; in [4] it was 89.8%; in experiment [5], 106%; in experiment [6], 82.9%. Moreover, the growth in experiment [7] is 108%; in [8] it was 75.3%; in experiment [9], 120%.
Consider `NC(C(=O)O)C(O)c1ccco1` (configuration not stated), for which the growth is 108% in experiment [1]; 96.6% in [2]; 107% in experiment [3]; 104% in experiment [4]; 108% in experiment [5]; 137% in experiment [6]. Also, the growth in [7] was 102%; in [8], 98.3%; in experiment [9], 102%.
With `CC(=O)c1c[nH]c2ccccc12`, the growth in [1] was 106%; in experiment [2], 97.5%; in experiment [3], 101%; in experiment [4], 95.8%; in experiment [5], 113%; in experiment [6], 92.9%. In addition, the results for the growth in experiment [7], in [8] and in experiment [9] were 103%, 103% and 119%, respectively.
Turning to `C/C(=N\O)C1(O)CCCCC1`, the growth was 99.5% in experiment [1]; 97.7% in experiment [2]; 87.6% in experiment [3]; 106% in experiment [4]; 98.3% in [5]; 92.8% in experiment [6]. The growth in [7] was 102%; in experiment [8] it was 99%; in [9], 99.4%.
As for `CNC(=O)c1ccccc1CC1(O)c2ccccc2Oc2ccccc21`, the growth in experiment [1] is 71.5%; in experiment [2], 77%; in experiment [3], 51.8%; in experiment [4] it was 71.4%; in experiment [5], 33.7%; in experiment [6], 24.8%. In addition, the growth is 41.8% in experiment [7], 74.8% in [8] and 38% in experiment [9].
For the compound `CCCCCCCCCCC(C)Br` (configuration not stated), the growth in experiment [1] is 102%; in experiment [2] it was 101%; in [3], 94.5%; in [4], 119%; in experiment [5] it was 113%; in experiment [6] it was 104%. Also, the growth in [7] is 97.1%; in experiment [8], 97%; in experiment [9] it was 110%.
As to `CC(=O)Cc1cc(-c2cc(CC(C)=O)[nH]n2)n[nH]1`, the growth in experiment [1] was 102%; in experiment [2], 99.3%; in experiment [3], 96.2%; in experiment [4], 95.1%; in [5] it was 105%; in [6] it was 95.8%. The growth in experiment [7] is 102%; in [8], 103%; in experiment [9], 110%.
Take `O=[N+]([O-])c1ccc(/C=C/C=C/c2ccccc2)c(Cl)c1`: the growth was 89.8% in experiment [1]; 102% in experiment [2]; 96.4% in experiment [3]; 105% in experiment [4]; 84.5% in experiment [5]; 80.9% in [6]. The values for the growth in [7], in experiment [8] and in [9] were 89.8%, 95.6% and 119%, respectively.
With `O=C(O)CCCCNC(=O)c1ccccc1`, the growth in experiment [1] was 91%; in experiment [2] it was 92.3%; in [3], 106%; in experiment [4], 90.8%; in [5], 106%; in experiment [6], 89.4%. The growth in experiment [7] is 98.4%; in experiment [8] it was 97.5%; in experiment [9] it was 108%.
Consider `CC(=O)Nc1cccc(Cl)c1C`, for which the growth in experiment [1] was 103%; in experiment [2], 102%; in [3], 94%; in [4], 100%; in experiment [5], 106%; in experiment [6], 87.7%. Besides, the growth was 88.2% in [7], 96.5% in experiment [8] and 107% in [9].
In the case of `COc1ccccc1NC(=O)c1cc2cc(Br)ccc2cc1O`, the growth in [1] was 4.53% (active); in experiment [2], 8.51% (active); in experiment [3] it was 22.6%; in experiment [4] it was 6.34% (active); in [5] it was 2.06% (active); in experiment [6], -24.5% (active). For the same compound, the growth in [7] was 3.54% (active); in experiment [8], 14.1%; in [9], 50.8%.
Turning to `O=S(=O)(O)C(Nc1ccccc1)c1ccccc1` (configuration not stated), the growth is 103% in experiment [1]; 91.5% in [2]; 97.6% in [3]; 100% in experiment [4]; 102% in experiment [5]; 102% in experiment [6]. In addition, the growth in experiment [7] is 103%; in [8] it was 100%; in experiment [9], 103%.
Take `COC(=O)c1ccccc1N(C)C`: the growth in [1] was 97.7%; in experiment [2] it was 99.3%; in experiment [3], 104%; in experiment [4], 89.7%; in experiment [5] it was 110%; in experiment [6], 99.1%. Further, the growth was 92.7% in experiment [7], 102% in experiment [8] and 101% in [9].
With `O=C1C=C(Nc2ccc([N+](=O)[O-])cc2)c2ccccc2C1=O`, the growth is 30.1% in experiment [1]; 77.6% in [2]; 75.3% in experiment [3]; 51.9% in experiment [4]; 46.4% in [5]; 21.5% in [6]. The growth is 33.3% in [7], 66.6% in [8] and 105% in experiment [9].
Consider `c1ccc2c(N3CCCCC3)ncnc2c1`, for which the growth in experiment [1] was 86.4%; in experiment [2], 87.2%; in [3], 117%; in experiment [4], 100%; in [5], 97.8%; in experiment [6], 47.6%. In addition, the growth in experiment [7] is 86.9%; in experiment [8], 98.7%; in [9], 88.5%.
In the case of `CN(C)C(=O)Oc1cccc([N+](C)(C)C)c1`, the growth in experiment [1] is 109%; in [2], 92.8%; in experiment [3] it was 129%; in experiment [4] it was 100%; in [5], 113%; in [6], 109%. In addition, the results for the growth in [7], in [8] and in experiment [9] were 102%, 116% and 109%, respectively.
Take `O/N=C/c1ccc(O)cc1O`: the growth was 105% in experiment [1]; 108% in experiment [2]; 117% in [3]; 101% in experiment [4]; 109% in experiment [5]; 86% in experiment [6]. For the same compound, the growth was 91.4% in experiment [7], 108% in experiment [8] and 111% in experiment [9].
As for `CN(C)CCN(Cc1ccccc1)c1ccccc1`, the growth in [1] was 99.8%; in experiment [2] it was 109%; in experiment [3] it was 110%; in experiment [4], 107%; in [5] it was 104%; in experiment [6], 104%. The results for the growth in experiment [7], in [8] and in [9] were 106%, 105% and 118%, respectively.
For the compound `N#CC1(Nc2ccc3c4c(cccc24)CC3)CCCCC1`, the growth in [1] is 93.5%; in experiment [2] it was 81.8%; in experiment [3], 85.1%; in experiment [4], 92.9%; in [5] it was 105%; in experiment [6] it was 63.3%. Moreover, the growth was 95% in experiment [7], 106% in [8] and 94.7% in [9].
As to `O=C1Cc2cc(O)ccc2O1`, the growth was 111% in experiment [1]; 103% in experiment [2]; 94.5% in [3]; 101% in experiment [4]; 111% in [5]; 88.4% in experiment [6]. Also, the growth was 98.7% in experiment [7], 103% in [8] and 117% in experiment [9].
